# Test results taken from the supplement of paper PMC9135407.
# Structures can show the parent of a compound that is named as a salt. The campaign covered roughly 5,800 compounds. About 620 (11%) showed activity. The sample as a whole holds a higher share of actives than the screen did. A number with no mark means an inactive call.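 The calls were made as follows: active = score above a cut-off or among the top three wells of a plate; in these data no inactive exceeds 0.85.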
# System: primary human hepatic stellate cells (donor 1)
# Experiment: scaled lipid accumulation score (0 = DMSO-like, 1 = nortriptyline-like); higher = stronger HSC inactivation (lipid re-accumulation), active = hit call of the paper
# Details: 48 h
# Method: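 Primary lipid accumulation screen in primary human hepatic stellate cell myofibroblasts (donor 1, passage 8) in 384-well plates. 100 nL of library compound was pin-transferred into 30 µL medium in duplicate, and cells were treated for 48 h. The 'Scaled' score combines distance from plate baseline, toxicity and reproducibility penalties, and is normalised to nortriptyline (positive) and DMSO (negative) controls on each plate. A hit is defined as scaled >0.85 or among the top 3 wells per plate.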
# [1] = library stock concentration: 10 mM
# [2] = library stock concentration: 3.33 mM
# [3] = library stock concentration: 80 uM
# [4] = library stock concentration: 400 uM
# [5] = library stock concentration: 2 mM
# [6] = library stock concentration: 1 mM
compound,measurement,setting,value
NC(N)=NCCNS(=O)(=O)c1cccc2cnccc12,scaled lipid accumulation score,library stock concentration: 17 mM,0.047
Cl.Cl.O=S(=O)(NCCNC/C=C/c1ccc(Br)cc1)c1cccc2cnccc12 [H 89 dihydrochloride],scaled lipid accumulation score,[1],1.26 (active)
"CNCCNS(=O)(=O)c1cccc2cnccc12 [H-8, Dihydrochloride]",scaled lipid accumulation score,[2],≤ 0
O=S(=O)(NCCNCC=Cc1ccc(Br)cc1)c1cccc2cnccc12,scaled lipid accumulation score,[2],0.01
same,scaled lipid accumulation score,[1],0.542
"NC(N)=NCCNS(=O)(=O)c1cccc2cnccc12 [HA 1004, Dihydrochloride]",scaled lipid accumulation score,[2],≤ 0
O=S(=O)(NCCNC/C=C/c1ccc(Br)cc1)c1cccc2cnccc12 [listing 1 of 2 here],scaled lipid accumulation score,[3],≤ 0
same,scaled lipid accumulation score,[4],≤ 0
same,scaled lipid accumulation score,[5],0.134
"O=S(=O)(NCCNC/C=C/c1ccc(Br)cc1)c1cccc2cnccc12 [H-89, Dihydrochloride]",scaled lipid accumulation score,[2],≤ 0
CNCCNS(=O)(=O)c1cccc2cnccc12 [H-8 dihydrochloride],scaled lipid accumulation score,[1],0.048
O=S(=O)(NCCNC/C=C/c1ccc(Br)cc1)c1cccc2cnccc12 [listing 2 of 2 here],scaled lipid accumulation score,[1],0.989 (active)
"CCCCCC(=O)CC[C@H]1[C@H](O)CC(=O)[C@@H]1C/C=C\CCCC(=O)O [13,14-dihydro-15-keto Prostaglandin E2]",scaled lipid accumulation score,[6],≤ 0
O=C1NC(=O)c2cc(Nc3ccc(F)cc3)c(Nc3ccc(F)cc3)cc21,scaled lipid accumulation score,[1],≤ 0
CC1=C(C(=O)OCCN(Cc2ccccc2)c2ccccc2)C(c2cccc([N+](=O)[O-])c2)C(P2(=O)OCC(C)(C)CO2)=C(C)N1 (stereo not drawn) [Efonidipine hydrochloride monoethanolate],scaled lipid accumulation score,[1],≤ 0
COc1ccccc1CNC1CCCNC1c1ccccc1 (stereo not drawn),scaled lipid accumulation score,[1],0.474
CCCCC[C@H](O)/C=C/C=C\C=C\C=C\[C@@H](O)[C@@H](O)CCCC(=O)O [Lipoxin A4],scaled lipid accumulation score,library stock concentration: 100 uM,≤ -0.021
CC(C)N(CCCNC(=O)Nc1ccc(C(C)(C)C)cc1)C[C@H]1O[C@@H](n2ccc3c(N)ncnc32)[C@H](O)[C@@H]1O,scaled lipid accumulation score,[2],0.204
same,scaled lipid accumulation score,[1],0.636
CC(C)N(CCCNC(=O)Nc1ccc(C(C)(C)C)cc1)C[C@H]1O[C@@H](n2cc(Br)c3c(N)ncnc32)[C@H](O)[C@@H]1O [listing 1 of 2 here],scaled lipid accumulation score,[2],0.805
CC(C)N(CCCNC(=O)Nc1ccc(C(C)(C)C)cc1)C[C@H]1O[C@@H](n2cc(Br)c3c(N)ncnc32)[C@H](O)[C@@H]1O [listing 2 of 2 here],scaled lipid accumulation score,[1],1.12 (active)
"CCCCCCCC/C=C/CCCCCCCC(=O)Nc1c(C(C)C)cccc1C(C)C [Oleic Acid-2,6-diisopropylanilide]",scaled lipid accumulation score,[6],≤ 0
CCCCCCCCCCCCCCCCC(=O)NCCO [Heptadecanoyl Ethanolamide],scaled lipid accumulation score,[6],≤ 0
C[C@@H](Oc1cc(-n2cnc3ccc(CN4CCN(C)CC4)cc32)sc1C(N)=O)c1ccccc1C(F)(F)F [listing 1 of 3 here],scaled lipid accumulation score,[2],1.22 (active)
COc1cc2ncn(-c3cc(OCc4ccccc4C(F)(F)F)c(C(N)=O)s3)c2cc1OC [listing 1 of 2 here],scaled lipid accumulation score,[1],0.992 (active)
C[C@@H](Oc1cc(-n2cnc3ccc(CN4CCN(C)CC4)cc32)sc1C(N)=O)c1ccccc1C(F)(F)F [listing 2 of 3 here],scaled lipid accumulation score,[3],≤ 0
same,scaled lipid accumulation score,[4],0.039
same,scaled lipid accumulation score,[1],0.788
COc1cc2ncn(-c3cc(OCc4ccccc4C(F)(F)F)c(C(N)=O)s3)c2cc1OC [listing 2 of 2 here],scaled lipid accumulation score,[3],≤ 0
same,scaled lipid accumulation score,[4],≤ 0
same,scaled lipid accumulation score,[5],≤ 0
same,scaled lipid accumulation score,[1],0.764
C[C@@H](Oc1cc(-n2cnc3ccc(CN4CCN(C)CC4)cc32)sc1C(N)=O)c1ccccc1C(F)(F)F [listing 3 of 3 here],scaled lipid accumulation score,[5],0.915 (active)
same,scaled lipid accumulation score,[1],1.2 (active)
CC(C)c1cc(C(=O)N2Cc3ccc(CN4CCN(C)CC4)cc3C2)c(O)cc1O,scaled lipid accumulation score,[2],0.544
same,scaled lipid accumulation score,[1],0.828
COc1cc2ncn(-c3cc(OCc4ccccc4S(C)(=O)=O)c(C#N)s3)c2cc1OC [IKK-3 Inhibitor IX],scaled lipid accumulation score,[2],≤ 0
O=C1N(c2ccccc2)c2ccccc2C1(Cc1ccncc1)Cc1ccncc1,scaled lipid accumulation score,[1],≤ 0
O=C1N(c2ccccc2)c2ccccc2C1(Cc1ccncc1)Cc1ccncc1 [Linopirdine dihydrochloride],scaled lipid accumulation score,[1],≤ -0.001
O=C1N(c2ccccc2)c2ccccc2C1(Cc1ccncc1)Cc1ccncc1 [Linopirdine],scaled lipid accumulation score,[1],≤ -0.051
O=C(O)c1ccc(-c2ccc3cc(O)c(C45CC6CC(CC(C6)C4)C5)cc3c2)cc1,scaled lipid accumulation score,[1],0.021
CC[C@H]1OC(=O)[C@H](C)C(=O)[C@H](C)[C@@H](O[C@@H]2O[C@H](C)C[C@H](N(C)C)[C@H]2O)[C@](C)(OC)C[C@@H](C)C(=O)[C@H](C)[C@H]2N(CCCCn3cnc(-c4cccnc4)c3)C(=O)O[C@]12C [Telithromycin],scaled lipid accumulation score,[1],≤ -0.027
CC[C@H]1OC(=O)[C@H](C)C(=O)[C@H](C)[C@@H](O[C@@H]2O[C@H](C)C[C@H](N(C)C)[C@H]2O)[C@](C)(OC)C[C@@H](C)C(=O)[C@H](C)[C@H]2N(CCCCn3cnc(-c4cccnc4)c3)C(=O)O[C@]12C,scaled lipid accumulation score,[1],0.448
CCCCC[C@H](O)/C=C/[C@H]1C=CC(=O)[C@H]1C/C=C\CCCC(=O)O [8-iso Prostaglandin A2],scaled lipid accumulation score,[6],≤ 0
CCCCCCCCCCCCCC(=O)N[C@H](CO)[C@H](O)c1ccc([N+](=O)[O-])cc1,scaled lipid accumulation score,[6],0.012
CC(C)C[C@@H](/C=C/S(C)(=O)=O)NC(=O)[C@H](CC(C)C)NC(=O)[C@H](CC(C)C)NC(=O)OCc1ccccc1,scaled lipid accumulation score,library stock concentration: 9.1 mM,0.738
OC1CCC(Nc2ncc3nc(Nc4c(F)cc(F)cc4F)n([C@@H]4CCOC4)c3n2)CC1 (stereo partly drawn),scaled lipid accumulation score,[3],≤ 0
same,scaled lipid accumulation score,[4],≤ 0
same,scaled lipid accumulation score,[5],≤ 0
same,scaled lipid accumulation score,[1],≤ 0
O=C1O/C(=C/Br)CC[C@@H]1c1cccc2ccccc12 [(R)-Bromoenol lactone],scaled lipid accumulation score,[6],0.064
CCOC(=O)C1(CCCCCCOc2ccc(Cl)cc2)CO1 (stereo not drawn),scaled lipid accumulation score,[1],≤ 0
O=C(O)CCC/C=C\C[C@@H]1[C@@H](/C=C/[C@@H](O)Cc2ccccc2)[C@H](O)C[C@@H]1O [16-phenyl tetranor Prostaglandin F2.alpha.],scaled lipid accumulation score,[6],≤ 0
